From PubChem BioAssay
G9a block = qHTS Assay for Inhibitors of Histone Lysine Methyltransferase G9a; Potency, µM (series often up to 102 µM), hits mostly inhibitors; 350,000 compounds, 8.8% hits; Histone-lysine N-methyltransferase EHMT2 (Homo sapiens), Q96KQ7; G9a H3K9 monomethylation, AlphaScreen, 2 h; note: nearly all actives have a fitted effect of over 75% in size
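Readings reflect AlphaScreen signal from monomethyl-H3K9 antibody detection. HMT at 20 nM; substrate b-H3K9 500 nM; cofactor SAM 20 uM; 2 h RT reaction; compounds tested as titrations in qHTS with 15 min preincubation.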
JMJD2A Tudor = qHTS Assay for Inhibitors of JMJD2A-Tudor Domain; Lysine-specific demethylase 4A (Homo sapiens), O75164; AlphaScreen JMJD2A-Tudor / H3K4me3 peptide binding; Potency, µM (top dose mostly 114 µM), actives largely listed as inhibitors; 390,000 compounds, 4.4% hits; AID 504339, 2011; note: nearly all actives have a fitted effect of over 50% in size
HP1b chromo inh = HTS for Inhibitors of HP1-beta Chromodomain Interactions with Methylated Histone Tails | AlphaScreen HP1-beta / biotin-H3K9me3 peptide binding | 390,000 compounds, 0.56% hits | Chromobox protein homolog 1 (Homo sapiens), P83916 | Potency, µM (top dose mostly 114 µM), actives largely listed as inhibitors | AID 540317, 2011; note: nearly all actives have a fitted effect of over 70% in size
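Compound inhibition of the preformed complex between 50 nM HP1-beta and 50 nM biotinylated H3K9me3 peptide was read by AlphaScreen. Buffer was PBS pH 7.4 with 0.01% Tween-20. Incubations ran 30 min at room temperature, with 10 ug/mL donor/acceptor beads.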
L3MBTL1 inh = qHTS Assay for the Inhibitors of L3MBTL1 | Lethal(3)malignant brain tumor-like protein 1 (Homo sapiens), Q9Y468 | AlphaScreen L3MBTL1–H3K9me1 peptide binding | Potency, µM (highest dose often 57.1 µM), most hits filed as inhibitors | 230,000 compounds, 0.66% hits | AID 485360, 2010; note: nearly all actives have a fitted effect of over 60% in size
Target sequence (Q9Y468 whole entry, looked up): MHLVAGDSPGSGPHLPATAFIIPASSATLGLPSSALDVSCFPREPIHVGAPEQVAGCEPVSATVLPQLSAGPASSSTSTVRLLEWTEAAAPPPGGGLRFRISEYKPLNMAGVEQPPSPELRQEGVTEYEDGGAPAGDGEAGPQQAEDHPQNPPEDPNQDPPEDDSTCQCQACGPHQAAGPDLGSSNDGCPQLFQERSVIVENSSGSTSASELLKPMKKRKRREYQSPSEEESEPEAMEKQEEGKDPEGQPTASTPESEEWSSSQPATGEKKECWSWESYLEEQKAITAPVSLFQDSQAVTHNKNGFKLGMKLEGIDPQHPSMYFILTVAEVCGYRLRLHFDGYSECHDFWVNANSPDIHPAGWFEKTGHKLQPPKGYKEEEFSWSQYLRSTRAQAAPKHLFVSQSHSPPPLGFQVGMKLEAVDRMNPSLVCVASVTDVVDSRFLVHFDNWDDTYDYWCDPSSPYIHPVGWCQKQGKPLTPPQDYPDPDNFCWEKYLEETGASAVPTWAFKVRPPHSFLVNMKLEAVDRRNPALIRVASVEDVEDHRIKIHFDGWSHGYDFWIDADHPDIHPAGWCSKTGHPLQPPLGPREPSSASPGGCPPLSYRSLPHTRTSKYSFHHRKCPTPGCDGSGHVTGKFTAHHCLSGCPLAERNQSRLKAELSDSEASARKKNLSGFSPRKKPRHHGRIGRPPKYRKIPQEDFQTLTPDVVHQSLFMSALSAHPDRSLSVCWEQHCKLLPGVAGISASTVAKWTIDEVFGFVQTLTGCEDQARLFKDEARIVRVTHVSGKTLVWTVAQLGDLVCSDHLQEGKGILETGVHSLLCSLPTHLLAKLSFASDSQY
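AlphaScreen proximity signal between nickel-chelate acceptor and streptavidin donor beads (final 10 ug/mL) reports binding of 50 nM L3MBTL1 to 75 nM biotin-H3 K9me1 peptide; complex incubated with compounds 30 min at room temperature; cefsulodin titration as control.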
BAZ2B block = qHTS Assay for Inhibitors of BAZ2B. Potency, µM (top dose mostly 114 µM), usual class: inhibitors. Bromodomain adjacent to zinc finger domain protein 2B (Homo sapiens), Q9UIF8. AlphaScreen BAZ2B-H3K14Ac peptide displacement. 360,000 compounds, 4.4% hits. AID 504333, 2011; note: nearly all actives have a fitted effect of over 60% in size
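Compounds, titrated to a top concentration of 110 uM, were incubated 30 min at room temperature with preformed BAZ2B/acetyl-K14 H3 peptide complex (50 nM each). Proximity signal was measured by AlphaScreen after 20 min with beads.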
Large screens that a line does not name were inactive; ! = repeats disagree. Compounds with a hit are over-represented: about 11% of the library has one in this group of screens. Calls come from the whole dose curve; as a rule, active = well fitted inhibition curve with a large enough effect; inconclusive = small, poorly fitted or top-dose-only effect; inactive = no such curve, though single readings can be large or run the other way.

CCc1nc2ccc(C(=O)Nc3ccc(NC(C)=O)cc3)cc2nc1CC	none
COc1ccccc1-c1ccc(SCc2ccccc2)nn1	none
COc1ccc(C(=O)N2CCn3c(C)ccc3C2C)cc1 (centres undefined)	G9a block inconclusive
COc1ccc(OCC(=O)OCCNC(=O)c2cccnc2)cc1	G9a block 32µM, JMJD2A Tudor 50µM, BAZ2B block inconclusive
O=[N+]([O-])c1cc(-c2nc(-c3ccco3)no2)ccc1NCc1ccccc1	none (no result: L3MBTL1 inh)
Fc1cccc(CNc2ncnc3ccc(-c4ccccc4Cl)cc23)c1	none (no result: JMJD2A Tudor, HP1b chromo inh)
CCc1ccc(C(=O)c2cn(CC(=O)NCc3ccc(C)cc3)c3nc(C)ccc3c2=O)cc1	none (no result: L3MBTL1 inh)
Cc1sc2c(c1C)C(=O)NC(c1ccccc1F)N2 (centres undefined)	G9a block 10µM, JMJD2A Tudor inconclusive, HP1b chromo inh inconclusive
CN1CCN(c2nc3c(c(=O)[nH]c(=O)n3C)n2CCCSc2nnnn2-c2ccccc2)CC1	G9a block 25µM
CCN(CC)Cc1cc(O)c(CN(CC)CC)cc1O	G9a block 1.3µM, JMJD2A Tudor 0.79µM, HP1b chromo inh 1.4µM, L3MBTL1 inh 3.2µM, BAZ2B block 18µM
CCCS(=O)(=O)c1ncc(Cl)c(C(=O)N2CCN(c3ccc(OC)cc3)CC2)n1	G9a block 11µM (no result: L3MBTL1 inh)
CC[n+]1c(/C=C/N(C)c2ccccc2)n(-c2ccccc2)c2ccc(-c3nc4ccccc4s3)cc21	G9a block 25.1µM, JMJD2A Tudor 35.5µM
O=C(CSc1ccccc1)Nc1ccccc1C(=O)O	none (no result: L3MBTL1 inh)
CCOC(=O)c1nc(Nc2ccc(Nc3ccccc3)cc2)c2ccccc2n1	G9a block inconclusive, JMJD2A Tudor 28µM, HP1b chromo inh inconclusive, BAZ2B block 16µM (no result: L3MBTL1 inh)
COc1cccc(NC(=O)CN(C)CC(=O)Nc2ccccc2-c2ccccc2)c1	G9a block 14µM, JMJD2A Tudor 22µM, HP1b chromo inh inconclusive, BAZ2B block 79µM
Cc1ccc2c(c1)c1c(n2C)-c2[nH]ncc2CC1	G9a block inconclusive, JMJD2A Tudor inconclusive, HP1b chromo inh inconclusive, BAZ2B block 45µM
COC(=O)c1[nH]c2cc(OC)c(OC)cc2c1NC(=O)Oc1ccccc1	G9a block 2.8µM, JMJD2A Tudor inconclusive (no result: L3MBTL1 inh)
NC(=O)SCC(=O)Nc1ccccc1C(=O)O	G9a block 50µM
CN(CC(=O)Nc1cccc(F)c1)CC(=O)Nc1ccccc1-c1ccccc1	none (no result: G9a block, BAZ2B block)
COc1ccc(NC(=O)C(NS(=O)(=O)c2ccc3c(c2)CCCN3C(C)=O)C(C)C)c(OC)c1 (centres undefined)	G9a block inconclusive, BAZ2B block 56µM
Cc1ccc(NC(=O)c2[nH]cnc2C(=O)NN)cc1	JMJD2A Tudor inconclusive, L3MBTL1 inh inconclusive, BAZ2B block inconclusive
CCn1c(SCC(N)=O)nnc1-c1ccc2[nH]c(C)c(C)c2c1	none
CC(Oc1ccc(Br)cc1)C(=O)NCC(c1cccs1)N1CCOCC1 (centres undefined)	none
COc1ccc(CN2CCC(n3nccc3NC(=O)C3CCCC3)CC2)c(OC)c1	none (no result: G9a block, L3MBTL1 inh)
O=C(O)C/C(=C\c1cccc(NC(=O)c2ccccc2Cl)c1)c1nc2ccccc2s1	JMJD2A Tudor 35µM, BAZ2B block 79µM (no result: L3MBTL1 inh)
Clc1cccc(OCCN2CCCC2)c1	G9a block inconclusive
O=C(COC(=O)c1ccc([N+](=O)[O-])s1)Nc1ccc(Cl)cn1	L3MBTL1 inh inconclusive
CCCCOC(=O)c1c(C)oc2c1cc(NS(=O)(=O)c1cc(OC)ccc1OC)c1ccccc12	none (no result: L3MBTL1 inh)
CCO/C=C1/C(=O)N(Cc2ccccc2)C(=O)c2ccccc21	G9a block 14.1µM
COc1ccccc1C(=O)NCc1n[nH]c(=S)n1Cc1ccccc1	G9a block inconclusive, JMJD2A Tudor 35µM
COc1cccc(C(c2sc3nc(-c4ccco4)nn3c2O)N2CCOCC2)c1 (centres undefined)	none (no result: L3MBTL1 inh)
COc1cccc(CNCc2ccccc2OC)c1	G9a block 32µM, HP1b chromo inh inconclusive
CC1CCN(S(=O)(=O)c2ccc(C(=O)Nc3nnc(-c4ccncc4)o3)cc2)CC1	none (no result: L3MBTL1 inh, BAZ2B block)
CC1(C)C=Cc2c(ccc3c2OC[C@H](c2ccc(O)cc2O)C3)O1	JMJD2A Tudor 50.1µM, BAZ2B block 50.1µM
COC(=O)c1[nH]c2ccccc2c1NC(=O)Oc1ccccc1	G9a block 10µM
COc1cccc(CNC(=O)c2ccc(-c3nc(CS(=O)(=O)c4ccccc4)c(C)o3)cc2)c1	none (no result: L3MBTL1 inh)
CCOC(=O)C1=C(C)N=c2s/c(=C/c3ccc(OCC(=O)O)c(OC)c3)c(=O)n2C1c1ccc(Cl)cc1 (centres undefined)	JMJD2A Tudor 20µM, HP1b chromo inh 32µM (no result: G9a block, L3MBTL1 inh, BAZ2B block)
O=C(Cn1cncn1)N1CCN(c2ccc(F)cc2)CC1	none (no result: G9a block)
CS(=O)(=O)c1ncc(Cl)c(C(=O)Nc2ccc(OC(F)F)cc2)n1	G9a block 28µM
CCOC(=O)CSc1nnc(CNC(=O)c2cccs2)n1Cc1ccccc1	G9a block inconclusive
Cc1sc2ncnc(SCC(=O)NC(=O)c3cccn3C)c2c1C	G9a block 31.6µM (no result: L3MBTL1 inh)
Oc1c(Cl)cc(CN2CCCCC2)c2cccnc12	BAZ2B block 3.5µM (no result: JMJD2A Tudor, HP1b chromo inh, L3MBTL1 inh)
Cc1ccc(S(=O)(=O)NCC(c2ccccc2)N2CCCCC2)cc1 (centres undefined)	none (no result: G9a block)
COc1ccc(N2CCN(C(c3ccccc3)c3nnnn3Cc3ccccc3)CC2)cc1 (centres undefined)	JMJD2A Tudor inconclusive (no result: G9a block, L3MBTL1 inh, BAZ2B block)
CCNC(=O)c1ccc2nc(-c3ccccc3)c(-c3ccccc3)nc2c1	none (no result: G9a block, L3MBTL1 inh, BAZ2B block)
COc1cccc2c(SCC(=O)N/N=C/c3ccc(O)c(O)c3)cc(C)nc12	G9a block 35µM, JMJD2A Tudor inconclusive, BAZ2B block inconclusive
O=[N+]([O-])c1ccc(-c2cnc(SC(c3ccccc3)c3ccccc3)[nH]2)cc1	G9a block 12.6µM, JMJD2A Tudor inconclusive, HP1b chromo inh inconclusive, BAZ2B block 39.8µM
COc1ccc(C(c2sc3nc(C)nn3c2O)N2CCC(C(N)=O)CC2)cc1OC (centres undefined)	G9a block 50µM
Cc1cccc(C(c2c(C)nn(-c3ccccc3)c2N)c2c(C)nn(-c3ccccc3)c2N)c1	BAZ2B block inconclusive
CCNC(=S)N/N=C/c1ccc(F)cc1	none (no result: JMJD2A Tudor, HP1b chromo inh)
CN(C)c1ccc(CNn2cnnc2SCc2ccc(F)cc2)cc1	G9a block inconclusive, JMJD2A Tudor inconclusive, BAZ2B block 45µM (no result: L3MBTL1 inh)
CC(C)NC(=O)CCC(=O)N1Cc2ccccc2Oc2ncccc21	none (no result: L3MBTL1 inh)
CCc1ccccc1N1C(=O)N(CC(=O)c2ccc(OC)cc2)c2ccccc2S1(=O)=O	none (no result: L3MBTL1 inh)
COc1ccc2c(c1OC)C(=O)OC2CC(=O)c1ccc(O)c(O)c1 (centres undefined)	G9a block 40µM, JMJD2A Tudor 5µM, BAZ2B block inconclusive (no result: L3MBTL1 inh)
